Where a name gives a salt, the structure may show the parent alone. ± gives the standard deviation of the averaged measurements.

The test system of the experiment is A549. Kind of experiment: relative viability (normalised to negative control = 1, bortezomib = 0) (fraction); higher = less cytotoxic. The conditions noted are these: inflammatory serum-free RHB-A with cytokines + LPS; 5 d + 24 h CellTiter-Blue; compound 30 nM; GSK126 pretreatment: 5 uM GSK126. For orientation: Resazurin is reduced to fluorescent resorufin, in cell work by metabolically active cells.
Consider `CN(C)c1ccc(-c2nc3ncc(Cl)c(N4CCN(CC(=O)Nc5nccs5)CC4)c3[nH]2)cc1`, for which the relative viability was determined as 0.997 ± 0.11.

In the case of `COc1cc2/c(=N/c3ccc(Br)cc3F)nc[nH]c2cc1OCC1CCN(C)CC1` [Vandetanib], the relative viability turned out to be 0.923 ± 0.1.

As to `O=NN(CCCl)C(=O)NCCCl` [Carmustine], the relative viability worked out at 0.852 ± 0.1.

As for `N#CCNC(=O)c1ccc(-c2ccnc(Nc3ccc(N4CCOCC4)cc3)n2)cc1`, the relative viability was 0.933 ± 0.027. In the case of `O=C(Nc1cccc(Cl)c1)Nc1ncc(CCNc2ncnc3ccsc23)s1` [SNS-314 Mesylate], the relative viability amounted to 0.763 ± 0.13. In the case of `O=c1c(O)c(-c2ccc(O)c(O)c2)oc2cc(O)cc(O)c12` [QUERCETIN; Quercetin(Sophoretin); Quercetin dihydrate], the relative viability is 0.89 ± 0.032.

Consider `COc1ccc2c3n(c(=NC(=O)c4cccnc4)nc2c1OC)CCN3`, for which the relative viability amounted to 0.7 ± 0.049. Then `CN(Cc1cnc2nc(N)nc(N)c2n1)c1ccc(C(=O)N[C@@H](CCC(=O)O)C(=O)O)cc1` [Methotrexate hydrate; Methotrexate], with 0.813 ± 0.055; and `Cc1nc(NC(=O)N2CCC[C@H]2C(N)=O)sc1-c1csc(C(C)(C)C)n1`, with 0.809 ± 0.045. Regarding `O=C(NC[C@H](O)CO)c1ccncc1Nc1ccc(I)cc1F`, the relative viability came out at 0.247 ± 0.056. Then `O=C1CCC(N2C(=O)c3ccccc3C2=O)C(=O)N1` (centres undefined), with 0.862 ± 0.17.

With `CC(C)Cn1cnc2c(N)nc3ccccc3c21` [Imiquimod], the relative viability was found to be 0.8017 ± 0.004. For the molecule `Cc1cc(Nc2cc(CN3CCOCC3)c3nc(C)c(Cc4ccc(Cl)cc4F)n3n2)n[nH]1`, the relative viability worked out at 0.974 ± 0.13. Then `CS(=O)(=O)N1CCN(Cc2cc3nc(-c4cccc5[nH]ncc45)nc(N4CCOCC4)c3s2)CC1`, with 0.716 ± 0.093.

Values taken from the supplement of paper PMC6279402.
